In the supplement of paper PMC9262897, “Low-cost anti-mycobacterial drug discovery using engineered E. coli” (Nature Communications, 2022) one finds growth data, which are given here for 40 compounds.

Structures can show the parent of a compound that is named as a salt. ± gives the standard deviation of the averaged measurements.

The test system of this assay is E. coli TESEC Alr+ wild-type control. Briefly: growth (OD600 after 10 h); higher = more growth (less inhibition). To be noted: compound 0.1 mM; raw OD600 reference: median of DMSO wells 0.49, cell-free background 0.052. Here is the method: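 TESEC Mtb Alr E. coli (ΔaraC ΔtolC ΔentC Δalr ΔdadX, arabinose-inducible Mtb Alr) or the Alr+ wild-type control strain, grown in defined M9-fructose medium without D-alanine in 96-well plates with Prestwick library compounds at 0.1 mM and 1% DMSO. Low Alr induction is 0.1 µM arabinose and high induction is 10 mM arabinose.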
The compound `OC(c1ccccc1)(c1ccccc1)C1CCNCC1` [Azacyclonol] displayed a growth of 0.523 ± 0.032.

The compound `CC(Cc1ccccc1)NCCC(c1ccccc1)c1ccccc1` (stereo not given) [Prenylamine lactate] registered a growth of 0.0478 ± 0.00061.

Compound `O=c1c2ccccc2[se]n1-c1ccccc1` [Ebselen] showed a growth of 0.538 ± 0.076.

In turn, `CN(C)[C@@H]1C(=O)C(C(N)=O)=C(O)[C@@]2(O)C(=O)C3=C(O)c4c(O)cccc4[C@@](C)(O)[C@H]3[C@H](O)[C@@H]12` [Oxytetracycline dihydrate] showed a growth of 0.0551 ± 0.00064.

`CCNCC(O)c1cccc(O)c1` (stereo not given) [Etilefrine hydrochloride]: the growth was 0.446 ± 0.011.

`C=CCC1(CC(C)C)C(=O)NC(=O)NC1=O` [Butalbital] displayed a growth of 0.516 ± 0.029.

`O=C(CCCN1CCC(n2c(=O)[nH]c3ccccc32)CC1)c1ccc(F)cc1` [Benperidol]: the growth was found to be 0.407 ± 0.02.

As to `CC(C)c1cccc(C(C)C)c1O` [Propofol], the growth is 0.55 ± 0.038.

`COc1cc2c(c(OC)c1OC)-c1ccc(OC)c(=O)cc1[C@@H](NC(C)=O)CC2` [Colchicine] registered a growth of 0.6712 ± 0.00062.

With `COc1ccc(C(=O)N2CCCC2=O)cc1` [Aniracetam], the growth was determined as 0.467 ± 0.054.

`C1CCc2nnnn2CC1` [Pentylenetetrazole]: the growth stood at 0.46 ± 0.054.

The compound `COc1ccc(OC)c(C(O)C(C)N)c1` (stereo not given) [Methoxamine hydrochloride] had a growth of 0.458 ± 0.037.

`c1ccc2nc(N3CCNCC3)ccc2c1` [Quipazine dimaleate salt] gave a growth of 0.47 ± 0.0099.

On to `CN1[C@@H]2C[C@@H](OC(=O)[C@H](CO)c3ccccc3)C[C@H]1[C@@H]1O[C@@H]12` [Scopolamine hydrochloride], for which the growth was 0.469 ± 0.026.

In turn, `CN1CCN(C(=O)OC2c3nccnc3C(=O)N2c2ccc(Cl)cn2)CC1` (stereo not given) [Zopiclone] displayed a growth of 0.454 ± 0.011.

In turn, `C[C@]12CC[C@H](O)C[C@H]1CC[C@@H]1[C@@H]2CC[C@]2(C)[C@@H](C3=CC(=O)OC3)CC[C@]12O` [Digitoxigenin] yielded a growth of 0.439 ± 0.016.

For the compound `C[C@]12COC(=O)C[C@@H]1CC[C@@H]1[C@@H]2CC[C@@]2(C)[C@H]1CC[C@]2(C)O` [Oxandrolone], the growth is 0.435 ± 0.042.

For the compound `CCn1cc(C(=O)O)c(=O)c2cc3c(cc21)OCO3` [Oxolinic acid], the growth was 0.0605 ± 0.0014.

With `CC(C)CC(N(C)C)C1(c2ccc(Cl)cc2)CCC1` (stereo not given) [Sibutramine HCl], the growth was determined as 0.602 ± 0.091.

For the compound `O=C(O)CCCc1ccc(N(CCCl)CCCl)cc1` [Chlorambucil], the growth worked out at 0.537 ± 0.095.

In turn, `COP(=O)(OC)C(O)C(Cl)(Cl)Cl` (stereo not given) [Trichlorfon] displayed a growth of 0.505 ± 0.046.

Take `Oc1ccc2c3c1O[C@H]1[C@@H](O)CC[C@@]4(O)[C@@H](C2)N(CC2CCC2)CC[C@]314` [Nalbuphine hydrochloride]: the growth was 0.515 ± 0.011.

The compound `C=CCN1CC[C@]23c4c5ccc(O)c4O[C@H]2C(=O)CC[C@@]3(O)[C@H]1C5` [Naloxone hydrochloride] returned a growth of 0.479 ± 0.016.

`CC1C=CC=CCCC=CC=CC=CC=CC(OC2OC(C)C(O)C(N)C2O)CC2OC(O)(CC(O)C(O)CCC(O)CC(O)CC(O)CC(=O)OC(C)C(C)C1O)CC(O)C2C(=O)O` (stereo not given) [Nystatine]: the growth turned out to be 0.471 ± 0.021.

In the case of `CN(C)[C@@H]1C(=O)C(C(N)=O)=C(O)[C@@]2(O)C(=O)C3=C(O)c4c(O)ccc(Cl)c4[C@@](C)(O)[C@H]3C[C@@H]12` [Chlortetracycline hydrochloride], the growth is 0.0491 ± 0.00036.

Consider `C=C1CC[C@@]2(O)[C@H]3Cc4ccc(O)c5c4[C@@]2(CCN3CC2CC2)[C@H]1O5` [Nalmefene hydrochloride], for which the growth was 0.4625 ± 0.0046.

For the compound `C[C@]12C/C(=C/O)C(=O)C[C@@H]1CC[C@@H]1[C@@H]2CC[C@@]2(C)[C@H]1CC[C@]2(C)O` [Oxymetholone], the growth came to 0.462 ± 0.01.

On to `C[C@]12C[C@H]3S[C@H]3C[C@@H]1CC[C@@H]1[C@@H]2CC[C@]2(C)[C@@H](O)CC[C@@H]12` [Epitiostanol], for which the growth was 0.534 ± 0.0058.

Turning to `C[C@]12N[C@H](Cc3ccccc31)c1ccccc12` [Dizocilpine maleate], the growth came out at 0.54 ± 0.094.

With `CC(=O)OC1CN2CCC1CC2` (stereo not given) [Aceclidine Hydrochloride], the growth worked out at 0.459 ± 0.015.

For `CCN(C(C)=O)c1cccc(-c2ccnc3c(C#N)cnn23)c1` [Zaleplon], the growth turned out to be 0.504 ± 0.065.

In turn, `C(#CCN1CCCC1)CN1CCCC1` [Tremorine dihydrochloride] showed a growth of 0.696 ± 0.067.

On to `CCCC(C)(COC(N)=O)COC(=O)NC(C)C` (stereo not given) [Carisoprodol], for which the growth came out at 0.594 ± 0.082.

As for `CN[C@@H]1[C@@H](O)[C@@H](O[C@@H]2[C@@H](O)[C@H](O[C@H]3O[C@H](CN)CC[C@H]3N)[C@@H](N)C[C@H]2N)OC[C@]1(C)O.CN[C@@H]1[C@@H](O)[C@@H](O[C@@H]2[C@@H](O)[C@H](O[C@H]3O[C@H]([C@@H](C)N)CC[C@H]3N)[C@@H](N)C[C@H]2N)OC[C@]1(C)O.CN[C@@H]1[C@@H](O)[C@@H](O[C@@H]2[C@@H](O)[C@H](O[C@H]3O[C@H]([C@@H](C)NC)CC[C@H]3N)[C@@H](N)C[C@H]2N)OC[C@]1(C)O` [Gentamicine sulfate], the growth is 0.0643 ± 0.0096.

Regarding `CCCC(C)C1(CC)C(=O)NC(=O)NC1=O` (stereo not given) [Pentobarbital], the growth is 0.432 ± 0.011.

The compound `CC(=O)OCC(=O)[C@H]1CC[C@H]2[C@@H]3CC[C@H]4C[C@H](O)CC[C@]4(C)[C@H]3C(=O)C[C@]12C` [Alfadolone acetate] gave a growth of 0.474 ± 0.013.

`C[N+]1(C)CCCC(OC(=O)C(O)(c2ccccc2)c2ccccc2)C1` (stereo not given) [Mepenzolate bromide] came in with a growth of 0.435 ± 0.012.

As to `Clc1ccc(C(OCCN2CCCCC2)c2ccccc2)cc1` (stereo not given) [Cloperastine hydrochloride], the growth came out at 0.413 ± 0.033.

The compound `CC(=O)O[C@H]1C[C@H](O[C@H]2[C@@H](O)C[C@H](O[C@H]3[C@@H](O)C[C@H](O[C@H]4CC[C@@]5(C)[C@H](CC[C@@H]6[C@@H]5C[C@@H](O)[C@]5(C)[C@@H](C7=CC(=O)OC7)CC[C@]65O)C4)O[C@@H]3C)O[C@@H]2C)O[C@H](C)[C@H]1O[C@@H]1O[C@H](CO)[C@@H](O)[C@H](O)[C@H]1O` [Lanatoside C] had a growth of 0.528 ± 0.096.

Turning to `O=C1CC[C@@]2(O)[C@H]3Cc4ccc(O)c5c4[C@@]2(CCN3CC2CC2)[C@H]1O5` [Naltrexone hydrochloride dihydrate], the growth worked out at 0.496 ± 0.022.
